Source: PubChem BioAssay AID1053118 (Broad Institute, 2014)
Measured potencies and affinities stand elsewhere. Activity calls are given as the source filed them.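 Rule for the calls: active = fitted half-maximal concentration for ATP signal loss at most twice the top valid dose; inconclusive = flat curve between -70 and -30%, or an invalid fit; inactive = flat within ±30%, wrong direction, or potency past limit.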

Assay: viability loss in HepG2 hepatoma cells – cell-based, cherry-picks, set 5, cytotoxicity control, dose response (AID 1053118);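 note: 0% = neutral control wells and -100% = mitoxantrone positive control wells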
Details: ATP luminescence, 72 h; series mostly up to 26 µM; activity change, negative = cytotoxicity: at the top concentration

Structure (SMILES)	activity change, negative = cytotoxicity
C[C@H](CO)N1C[C@H](C)[C@@H](CN(C)Cc2ccccc2)Oc2ncc(-c3ccccc3)cc2C1=O	-17.7% (inactive)
Nc1c(C(=O)NCc2ccco2)nnn1Cc1ccccc1	-25.9% (inactive)
C[C@@H]1CN([C@@H](C)CO)C(=O)c2cc(NC(=O)CCCN(C)C)ccc2O[C@H]1CN(C)Cc1ccc(-c2ccccc2)cc1	-13.7% (inactive)
CCN1CCN(C(c2ccccc2)c2nnnn2Cc2ccccc2)CC1 (stereo not drawn)	-27.1% (inactive)
COc1ccc(CCNC(=O)C2CCN(Cc3nc(-c4ccccc4F)oc3C)CC2)cc1OC	11.5% (inactive)
CO[C@@H]1CN(C)C(=O)c2cc(NC(=O)Nc3ccc(Cl)c(Cl)c3)ccc2OC[C@H](C)NC[C@H]1C	-17.4% (inactive)
O=C(Nc1ccccc1F)N1C[C@H]2[C@@H](c3ccccc31)[C@H](CO)N2C(=O)C1CC1	8.97% (inactive)
O=C(CC1Nc2ccccc2NC1=O)Nc1ccc2c(c1)OCO2 (stereo not drawn)	1.78% (inactive)
C[C@@H]1CN([C@H](C)CO)C(=O)c2cc(NC(=O)CCCN(C)C)ccc2O[C@H]1CN(C)Cc1ccc(-c2ccccc2)cc1	-18.8% (inactive)
C[C@H](CO)N1C[C@H](C)[C@@H](CN(C)Cc2ccc(-c3ccccc3)cc2)Oc2ccc(NC(=O)CCCN(C)C)cc2C1=O	-3.63% (inactive)
O=S(=O)(c1ccccc1F)N1CC[C@@H]2[C@H]1c1cc(-c3cccc(F)c3)ccc1N[C@@H]2CO	-0.143% (inactive)
C[C@H](CO)N1C[C@H](C)[C@H](CN(C)C(=O)Nc2cccc3ccccc23)Oc2c(NC(=O)Nc3ccc(C(F)(F)F)cc3)cccc2C1=O	-13.8% (inactive)
C[C@@H]1CN([C@@H](C)CO)C(=O)c2cc(NC(=O)C3CCCCC3)ccc2O[C@H]1CN(C)Cc1ccc(-c2ccccc2)cc1	-0.237% (inactive)
